APE1 inh-1: APE1 (human) endonuclease inhibition | P27695 | recombinant APE1, TAMRA/BHQ-2 abasic DNA cleavage fluorescence | Potency, µM (titrated, usually from 65.8 µM), inactives show at the top dose activity change, negative = inhibition, actives largely listed as inhibitors | 350,000 tested, 0.35% active;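 note: plate controls were vehicle for no effect and reference inhibitor for full effect; nearly all actives have a fitted effect of over 55% in size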
Target sequence (P27695 whole entry, looked up): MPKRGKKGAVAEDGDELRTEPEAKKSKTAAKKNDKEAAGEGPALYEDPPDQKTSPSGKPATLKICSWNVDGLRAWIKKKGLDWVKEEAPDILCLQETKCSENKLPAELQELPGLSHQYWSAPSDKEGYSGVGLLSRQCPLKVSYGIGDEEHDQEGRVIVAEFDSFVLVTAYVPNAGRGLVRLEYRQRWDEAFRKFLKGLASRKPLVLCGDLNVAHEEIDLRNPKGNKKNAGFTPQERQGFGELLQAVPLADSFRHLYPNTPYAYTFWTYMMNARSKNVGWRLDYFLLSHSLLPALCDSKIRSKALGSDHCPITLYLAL
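Step 1: APE1 (0.75 nM) with compound, 15 min RT. Step 2: add 50 nM fluorophore/quencher THF duplex. Step 3: three fluorescence reads 60 s apart (525/598 nm); read 3 minus read 1 = reaction progress.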
BLM helicase inh: inhibitors of human Bloom syndrome helicase BLM; recombinant BLM DNA unwinding, fluorescence dequenching; Potency, µM (highest dose often 56.1 µM), for the others: top-dose activity change, negative = inhibition, usual class: inhibitors; 350,000 tested, 0.2% active; P54132;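 note: plate controls were vehicle for no effect and no enzyme for full effect; nearly all actives have a fitted effect of over 35% in size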
TexasRed fluor: counter-screen for TRb-SRC2 inhibitors: fluorescence interference | TRb/SRC2 Texas Red total fluorescence interference | AID 1479 | 280,000 tested, 0.29% active | Potency, µM (doses to about 106 µM), for the others: top-dose fluorescence change, negative = quenching; active = well fitted curve in either direction with a large enough effect; inconclusive = small, poorly fitted or top-dose-only effect
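Flags fluorescent or light-absorbing compounds by total fluorescence, S + 2P, at 555 nm excitation and 632 nm emission. Mixture: 20 nM Texas Red SRC2 peptide, 0.6 uM human TRb LBD, 1 uM T3, 5% DMSO; compound exposure 5 h at ambient temperature.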
RECQ1 inh: RECQ1 (human) helicase inhibition; RECQ1 DNA unwinding, red fluorescence kinetic read; P46063; Potency, µM (highest dose often 57.3 µM), for the others: at the highest dose activity, negative = inhibition, actives largely listed as inhibitors; 240,000 tested, 0.54% active;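 note: plate controls were vehicle for no effect and no enzyme for full effect; nearly all actives have a fitted effect of over 30% in size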
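RECQ1T1 50 nM; forked duplex (20 bp + 30-nt ss tails) 200 nM, ATP 2 mM final; pH 8.0, 2 mM MgCl2, 2.5 ug/ml poly(dI-dC); 15 min compound preincubation; discontinuous kinetic read over 2 h at RT.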
TRb SRC2 PPI: disrupts binding of human TR beta to SRC2; P10828; Potency, µM (highest dose often 106 µM), for inactives: at the top dose activity change, negative = inhibition, hits mostly inhibitors; TRbeta-SRC2 peptide binding, fluorescence polarization; receptor liganded with 1 µM T3; 280,000 tested, 0.065% active;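 note: plate controls were bound peptide for no effect and peptide without receptor for full effect; nearly all actives have a fitted effect of over 50% in size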
Target sequence (P10828 whole entry, looked up): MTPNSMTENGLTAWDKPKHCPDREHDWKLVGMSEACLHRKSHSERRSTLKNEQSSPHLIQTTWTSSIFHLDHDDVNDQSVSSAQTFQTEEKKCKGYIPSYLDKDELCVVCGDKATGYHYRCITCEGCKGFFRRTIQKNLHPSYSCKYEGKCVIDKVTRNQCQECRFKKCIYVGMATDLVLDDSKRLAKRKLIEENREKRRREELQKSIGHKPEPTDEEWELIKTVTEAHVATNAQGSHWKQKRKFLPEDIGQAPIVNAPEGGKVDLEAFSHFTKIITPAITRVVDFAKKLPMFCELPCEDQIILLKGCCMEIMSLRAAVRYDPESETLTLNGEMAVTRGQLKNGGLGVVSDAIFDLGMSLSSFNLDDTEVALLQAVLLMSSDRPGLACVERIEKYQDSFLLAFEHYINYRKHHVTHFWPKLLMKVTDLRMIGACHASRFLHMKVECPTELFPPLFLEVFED
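Quantitative HTS by FP: 0.6 uM TRb LBD, 20 nM labeled SRC2 20-mer, 1 uM T3, 5% DMSO; 5 hr ambient incubation; % activity per concentration and potencies from concentration series.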
WRN helicase inh: WRN helicase (human) inhibition | Potency, µM (series often up to 114 µM), for inactives: at the highest dose activity change, negative = inhibition, most hits filed as inhibitors | WRN helicase unwinding, fluorescent forked duplex, kinetic | 360,000 tested, 0.46% active | AID 651768 | Q14191; note: nearly all actives have a fitted effect of over 55% in size
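Primary qHTS, 1536-well format. 20 nM WRN + compound, 15 min RT; start with 100 nM forked fluorophore/quencher duplex, 2 mM ATP (final); kinetic read ex 525/em 598 nm.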
APE1 dye cs: DNA dye displacement counter-screen activity; DNA fluorescent dye displacement counterscreen, fluorescence; 480 tested, 7% active; shares compounds with APE1 inh-1; Potency, µM (doses to about 28.5 µM), without a hit: at the top dose activity change, negative = inhibition, actives largely listed as inhibitors;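 note: loss of thiazole orange fluorescence as the dye is displaced from duplex DNA; 0% = ThO with dsDNA and no compound and -100% = ThO without dsDNA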
EndoIV counter: Endo IV (E. coli) inhibition counter-screen. shares compounds with APE1 inh-1. E. coli Endo IV, fluorogenic AP-site DNA cleavage. Potency, µM (highest dose often 27.1 µM), inactives show at the top dose activity change, negative = inhibition, most hits filed as inhibitors. 560 tested, 4% active. AID 2565;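 note: plate controls were uninhibited enzyme wells for no effect and no enzyme buffer wells for full effect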
APE1 inh-2: confirmation of inhibitors of human APE1 endonuclease. shares compounds with APE1 inh-1. purified APE1, fluorogenic abasic-site DNA cleavage. Potency, µM (titrated, usually from 57.1 µM), without a hit: top-dose activity change, negative = inhibition, usual class: inhibitors. 750 tested, 44% active; note: nearly all actives have a fitted effect of over 30% in size
APE1 FP inh: APE1 (human) DNA binding inhibition, fluorescence polarization. Potency, µM (titrated, usually from 28.5 µM), without a hit: top-dose activity, negative = inhibition, most hits filed as inhibitors. AID 2573. 480 tested, 7% active. shares compounds with APE1 inh-1. APE1 binding to TAMRA-labelled double-stranded DNA, fluorescence polarization displacement
Numbers without * were called inactive; ! = a repeat was not active; [ ] = remark or other dose. An excerpt weighted towards active compounds, which were near 0.91% of everything screened. Unless noted, calls come from the whole dose curve; as a rule, active = well fitted curve in the direction sought with a large enough effect; inconclusive = small, poorly fitted or top-dose-only effect, or another doubt; inactive = no such curve, though single readings can be large; an effect the other way counts as inactive or inconclusive. Unless noted, % is set by controls: 0 for no effect and ±100 for the full control effect; potency is the fitted concentration of half-maximal effect.

`CN1Cc2ccccc2[C@@H]2c3cccc4[nH]cc(c34)C[C@H]21` gave APE1 inh-1 inconclusive, BLM helicase inh 2.2%, TexasRed fluor inconclusive, RECQ1 inh -11.1%, TRb SRC2 PPI -3.6%, APE1 dye cs -5.8%[57.1 µM], EndoIV counter -22.0%[57.1 µM], APE1 inh-2 inconclusive and APE1 FP inh -9.1%[57.1 µM].
For O=C(O)[C@@H]1[C@H](C(=O)O)[C@@]2(Cl)C(Cl)=C(Cl)[C@]1(Cl)C2(Cl)Cl the results were TexasRed fluor 0.3%[201 µM] and TRb SRC2 PPI -1.5%[201 µM].
`Cc1cc(/C=C2/C(=O)NC(=O)N(Cc3ccco3)C2=O)c(C)n1-c1ccccc1` gave APE1 inh-1 inconclusive, BLM helicase inh -27.6%, TexasRed fluor -1.3%, RECQ1 inh 28.2µM*, TRb SRC2 PPI 13.1%, WRN helicase inh inconclusive, APE1 dye cs 4.0%, EndoIV counter 8.4%, APE1 inh-2 inconclusive and APE1 FP inh -3.2%.
For O=C1NC(=O)N(c2cccc(Cl)c2)C(=O)/C1=C\c1ccc(Sc2nc3ccccc3[nH]2)o1 the results were APE1 inh-1 inconclusive, BLM helicase inh -12.7%, TexasRed fluor 22.4µM*[fluorescent], RECQ1 inh 12.6µM*, TRb SRC2 PPI inconclusive and WRN helicase inh 89.1µM*.
COc1cccc(N2C(=O)/C(=C/c3ccc(C)o3)C(=O)NC2=S)c1 was read as APE1 inh-1 33.9%, BLM helicase inh -13.1% and WRN helicase inh inconclusive.
For O=c1c(O)c(-c2ccc(O)c(O)c2)oc2c(O)c(O)cc(O)c12 the results were APE1 inh-1 inconclusive, BLM helicase inh -11.2%, TexasRed fluor -2.3%, RECQ1 inh inactive, TRb SRC2 PPI 4.0%, EndoIV counter -11.1%[57.1 µM] and APE1 inh-2 0.501µM*.
For Cc1cc(C)cc(-n2c(C)cc(/C=C3\C(=O)NC(=O)N(C)C3=O)c2C)c1 the results were APE1 inh-1 3.8%, BLM helicase inh -10.5%, TexasRed fluor 0.8%[53 µM], RECQ1 inh -8.4%, TRb SRC2 PPI -0.8%[53 µM] and WRN helicase inh -27.0%.
`COCc1cnc(C2=NC(C)(C(C)C)C(=O)N2)c(C(=O)O)c1` (stereo not given) gave TexasRed fluor -1.4%[201 µM] and TRb SRC2 PPI 1.0%[201 µM].
`Nc1c(Cl)c(F)nc(OCC(=O)O)c1Cl` gave TexasRed fluor -1.6%[201 µM] and TRb SRC2 PPI -2.3%[201 µM].
Cc1cc(/C=C2\C(=O)NC(=O)N(c3cccc(F)c3)C2=O)c(C)n1-c1cc(C(=O)O)cc(C(=O)O)c1 was read as APE1 inh-1 inconclusive, BLM helicase inh -5.7%, TexasRed fluor 3.1%, RECQ1 inh inactive, TRb SRC2 PPI -8.7%, WRN helicase inh inconclusive, APE1 dye cs -7.4%, EndoIV counter -5.3%, APE1 inh-2 inconclusive and APE1 FP inh -1.6%.
C/C=C(/C)C(=O)O[C@H]1C(C)=C2C([C@@H]1OC(=O)CCCCCCC)[C@@](C)(OC(C)=O)C[C@@H](OC(=O)CCC)[C@@]1(O)[C@H]2OC(=O)[C@@]1(C)O (stereo not given in full) was read as APE1 inh-1 -3.9%, TexasRed fluor -2.6%, RECQ1 inh -15.2%, TRb SRC2 PPI -4.4%, EndoIV counter 10µM* and APE1 inh-2 inconclusive.
For CN/C(=N\[N+](=O)[O-])NCc1cnc(Cl)s1 the results were TexasRed fluor 1.4%[201 µM] and TRb SRC2 PPI 4.1%[201 µM].
`Cc1ccnc(-n2c(C)cc(C=C3C(=O)N(C)C(=S)N(C)C3=O)c2C)c1` gave APE1 inh-1 8.5%, BLM helicase inh -11.9%, TexasRed fluor 19.6%, RECQ1 inh 39.8µM*, TRb SRC2 PPI -6.3% and WRN helicase inh inconclusive.
For O=P(Oc1ccccc1)(Oc1ccccc1)Oc1ccccc1 the results were TexasRed fluor -1.9%[201 µM] and TRb SRC2 PPI -3.6%[201 µM].
Oc1ccccc1O was read as APE1 inh-1 28.2µM*!, TexasRed fluor -2.0%, RECQ1 inh 15.8µM*!, TRb SRC2 PPI 5.3%, WRN helicase inh 1.1%[11.6 µM], EndoIV counter 13.1%[57.1 µM] and APE1 inh-2 -14.5%.
`CC1(C)C(C(=O)OC(C#N)c2cccc(Oc3ccccc3)c2)C1(C)C` (stereo not given) gave TexasRed fluor -1.3%[201 µM] and TRb SRC2 PPI -0.4%[201 µM].
CO/N=C(\C(=O)N[C@@H]1C(=O)N2C(C(=O)O)=C(CSc3nc(=O)c(O)nn3C)CSC12)c1csc(N)n1 (stereo not given in full) was read as APE1 inh-1 10µM*, TexasRed fluor -4.2%, RECQ1 inh inconclusive, TRb SRC2 PPI 8.7%, EndoIV counter -15.0%[57.1 µM] and APE1 inh-2 2.24µM*.
Screening O=C1NC(=O)N(c2ccccc2)C(=O)/C1=C\c1ccccc1[N+](=O)[O-] returned APE1 inh-1 -5.9%, BLM helicase inh -1.0%, TexasRed fluor -0.5%, RECQ1 inh -2.3%, TRb SRC2 PPI 9.8% and WRN helicase inh inconclusive.
Screening O=C1NC(=O)N(c2ccccc2)C(=O)/C1=C/c1ccoc1 returned APE1 inh-1 inconclusive, BLM helicase inh -8.1%, TexasRed fluor 8.4%, RECQ1 inh -21.9%, TRb SRC2 PPI -11.3% and WRN helicase inh inconclusive.
O=C1NC(=O)N(c2ccccc2F)C(=O)/C1=C/c1ccc(Sc2nc3ccccc3[nH]2)o1 was read as APE1 inh-1 inconclusive, BLM helicase inh -20.7%, TexasRed fluor 44.7µM*[fluorescent], RECQ1 inh inconclusive, TRb SRC2 PPI inconclusive and WRN helicase inh 22.4µM*.
Screening CC1=C2C3OC(=O)C(C)C3CC[C@@]2(C)C=CC1=O (stereo not given in full) returned APE1 inh-1 inconclusive, BLM helicase inh 1.7%, TexasRed fluor -2.4%, RECQ1 inh -16.2%, TRb SRC2 PPI 2.4%, WRN helicase inh 6.9%, EndoIV counter -4.5%[57.1 µM] and APE1 inh-2 -4.3%.

Source: PubChem (National Center for Advancing Translational Sciences (NCATS))
